Bioassay records (PubChem BioAssay)
TrxR1 inh: rat TrxR1 inhibition | recombinant rTrxR1, NADPH fluorescence consumption, selenite substrate | AID 588453 | Potency, µM (titrated, usually from 114 µM), for inactives: at the highest dose activity change, negative = inhibition, hits mostly inhibitors | actives 1% (n = 390,000); note: nearly all actives have a fitted effect of over 65% in size
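Rat TrxR1 (90 nM in the dispensed reagent) was pre-reduced with 400 uM NADPH for 5 min at room temperature, then incubated with compound for 15 min. After 400 uM selenite was added, NADPH fluorescence (Ex 340/Em 450 nm) was followed for 8 min.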
Sfp inh: blocks B. subtilis Sfp PPTase activity. Potency, µM, for inactives: largest response in the series, negative = inhibition, most hits filed as inhibitors. actives 3.5% (n = 310,000). Biochemical Sfp PPTase activity, qHTS. Q9F4F7;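 note: the enzyme is Sfp with the accession as filed and its product quenches rhodamine fluorescence; 0% = enzyme reaction without inhibitor and -100% = no enzyme wells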
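Reaction rates are the 30-min fluorescence difference (ex 525, em 598 nm) in wells containing 15 nM Sfp, 5 uM rhodamine-CoA and 12.5 uM BHQ-2-YbbR at pH 7.6 with 10 mM MgCl2.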
PLK1 PBD inh: inhibitors of human PLK1 polo-box domain binding | actives 2.8% (n = 360,000) | Potency, µM, without a hit: max response, negative = inhibition, hits mostly inhibitors | AID 720504 | Plk1 PBD binding of FITC phosphopeptide, fluorescence polarization; note: series mostly up to about 57 µM; nearly all actives have a fitted effect of over 65% in size
TrxR1 substrate: is turned over as a substrate by rat TrxR1; purified TrxR1 substrate turnover, NADPH consumption readout; Potency, µM (titrated, usually from 114 µM), without a hit: at the top dose activity change, negative = substrate turnover; actives 0.01% (n = 390,000); note: nearly all actives have a fitted effect of over 50% in size
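Rat TrxR1, dispensed at 90 nM, was prereduced with 400 uM NADPH (final) for 5 min at ~22 deg C, then incubated with compound 15 min before 400 uM selenite. A first-read NADPH fluorescence drop versus no-compound background flagged substrates.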
VDR inhibitor: inhibitors of human vitamin D receptor; VDR-SRC2-3 peptide fluorescence polarization, 2 h; Potency, µM, inactives show max response, negative = inhibition, usual class: inhibitors; actives 0.93% (n = 400,000); AID 504847
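Compounds are added to VDR with labelled SRC2-3 coactivator peptide and held 2 h at room temperature. Inhibition of the VDR–peptide interaction is then read as a change in fluorescence polarization.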
IDH1 R132H inh: blocks human mutant IDH1 R132H enzyme; O75874; IDH1-R132H enzyme, NADPH consumption, diaphorase/resazurin fluorescence; Potency, µM (top dose mostly 76.6 µM), without a hit: at the highest dose activity change, negative = inhibition, actives largely listed as inhibitors; actives 0.093% (n = 390,000); note: nearly all actives have a fitted effect of over 65% in size
Target sequence (O75874 whole entry R132H, stated change not applied): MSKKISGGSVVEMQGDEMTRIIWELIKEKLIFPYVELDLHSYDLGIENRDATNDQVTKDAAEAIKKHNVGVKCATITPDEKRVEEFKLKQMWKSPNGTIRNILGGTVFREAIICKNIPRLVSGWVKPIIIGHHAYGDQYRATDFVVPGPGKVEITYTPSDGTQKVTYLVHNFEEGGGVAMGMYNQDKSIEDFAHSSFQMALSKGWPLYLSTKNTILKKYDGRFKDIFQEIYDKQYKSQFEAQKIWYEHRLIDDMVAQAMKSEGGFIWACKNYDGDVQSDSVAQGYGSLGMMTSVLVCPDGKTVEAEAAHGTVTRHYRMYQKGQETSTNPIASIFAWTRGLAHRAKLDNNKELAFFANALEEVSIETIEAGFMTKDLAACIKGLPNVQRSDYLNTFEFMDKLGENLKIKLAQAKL
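IDH1-R132H (0.5 ug/mL dispensed) in pH 7.5 Tris buffer was preincubated 30 min with compound, then given a substrate mix of 0.016 mM NADPH and 2 mM alpha-KG for 80 min at room temperature; remaining NADPH was read by diaphorase/resazurin fluorescence.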
* hit, by the source's call; ? = inconclusive; . = no result given; [ ] = dose if it differs, or a comment. Most compounds without a hit are left out; they make up all but 5.2% or so of the library. Calls come from the whole dose curve; as a rule, active = well fitted curve in the direction sought with a large enough effect; inconclusive = small, poorly fitted or top-dose-only effect, or another doubt; inactive = no such curve, though single readings can be large; an effect the other way counts as inactive or inconclusive. Unless noted, % is set by controls: 0 for no effect and ±100 for the full control effect; potency is the fitted concentration of half-maximal effect.

SMILES | TrxR1 inh | Sfp inh | PLK1 PBD inh | TrxR1 substrate | VDR inhibitor | IDH1 R132H inh
O=C1C(Cl)=C(Nc2ccc(O)cc2)C(=O)c2ccccc21 | ? | -22.1% | -9.0% | -0.2% | -15.8% | 0.4%
CC(=O)N1CCOc2ccc(S(=O)(=O)Nc3cccc(C)n3)cc21 | 11.5%[57.1 µM] | 7.9% | 42.3µM* | 3.0%[57.1 µM] | -18.7% | -11.3%
Nc1ccc(N2CCOCC2)c(Cl)c1 | 2.5%[57.1 µM] | 14.6% | 23.8µM* | 0.3% | 6.3% | 1.6%
O=C(CSc1nnc(CN2CCOCC2)n1-c1ccc(Cl)cc1)N1CCc2ccccc21 | 12.8%[57.1 µM] | . | -12.1% | 13.3%[57.1 µM] | 79.4µM* | 1.0%
CCCC(NC(=O)CCc1c(C)c2cc3c(-c4ccccc4)coc3cc2oc1=O)C(=O)O (stereo not drawn) | -8.5% | 0.7% | -2.7% | -1.1% | -10.2% | 1.3%
CCC1CN(C(=O)Nc2cccc3c2CCCC3)c2cc(Cl)ccc2O1 (stereo not drawn) | 7.6% | . | . | 0.2% | 2.1% | 8.6%
CCCCCc1cc(=O)oc2c(C(CCN3CCCC3)c3ccc(N(C)C)cc3)c(OC)cc(OC)c12 (stereo not drawn) | 4.6%[57.1 µM] | 79.4µM* | 1.3% | 5.0%[57.1 µM] | -17.8% | -7.2%
Cc1ccc(C(C[N+](=O)[O-])c2c(N)n(C)c(=O)n(C)c2=O)cc1 (stereo not drawn) | ? | 4.3% | -17.1% | 0.4% | 79.4µM* | 1.3%
CN(C)c1ccc2nc3c(=O)[nH]c(=O)nc-3n(CC(O)C(O)C(O)CO)c2c1 (stereo not drawn) | 4.4%[2.29 µM] | -19.6% | -1.3% | -0.2%[57.1 µM] | -21.5% | -3.1%
CCOC(=O)C(C)/C(C)=N/NC(N)=S (stereo not drawn) | 3.3% | 39.8µM* | ? | 4.2% | -17.0% | -1.0%
COc1cc(CN2CCCCCC2)c([N+](=O)[O-])cc1OC | 13.4%[2.29 µM] | 63.1µM* | -4.8% | -3.7% | -10.3% | -3.0%
CCC(C(=O)Nc1cc(C)ccc1OC)n1nnc(C(=O)OC)c1C(=O)OC (stereo not drawn) | -0.7% | . | . | -4.1% | -1.5% | -7.4%
CCOC(=O)c1ccc(-n2c(CN3CCN(CC)CC3)nc3ccc([N+](=O)[O-])cc3c2=O)cc1 | -11.0% | -6.1% | -8.8% | 5.9% | 10.9% | 5.4%
C=C1C=C(C)n2ncc(C(=O)Nc3ccc(NC(C)=O)c(Cl)c3)c2N1 | 3.4% | . | . | 0.5% | . | .
OC[C@@H]1CN(Cc2ccc(-c3ccccc3)cc2)C[C@H](n2cnc3c(NC4CC4)ncnc32)O1 | . | . | 0.8% | . | . | .
O=C(C1COc2ccccc2O1)N1CCN(c2ccc([N+](=O)[O-])cc2)CC1 (stereo not drawn) | 1.41µM* | . | -22.6% | -2.5% | -14.1% | -8.5%
NC(=O)C1CC(=O)N(c2ccc(OCc3ccc(Cl)cc3)cc2)C1 (stereo not drawn) | 12.9% | -6.6% | 5.97µM* | -0.6% | ? | 8.3%
CCOC(=O)CN1NC2(CCCCC2)NC1=S | -4.4% | 28.2µM* | -11.3% | 5.8% | -18.2% | 6.3%
Cc1cc(C)c(C)c(OCCCOc2cccc3cccnc23)c1 | -4.9% | 70.8µM* | -0.1% | -3.0% | -5.2% | 4.6%
CSCSC1=C(C#N)C(c2ccccc2Cl)C(C(C)=O)=C(C)N1 (stereo not drawn) | -15.9% | ? | -19.5% | 5.3% | ? | 1.6%
COc1ccc(CNC[C@@H](CCCCN(C)Cc2ccc(OC)cc2)N2C[C@H](c3ccccc3)N(CCc3ccc(Cl)c(Cl)c3)C(=O)C2=O)cc1 | -10.0% | 28.2µM* | -6.8% | 3.7% | -8.8% | -4.4%[38.3 µM]
Cc1ccc(-c2noc(-c3nnn(CC(=O)Nc4cc(Cl)ccc4C)c3N)n2)cc1 | 32.8% | . | . | 4.1% | 4.0% | .
CCOC(=O)c1c(NC(=O)c2ccncc2)sc(C)c1C | 20.9% | 22.4µM* | ? | -3.1% | 3.2% | 7.9%
Cc1ccccc1NC(=O)c1c(C)[nH]c(=S)c(C#N)c1-c1ccc(Cl)cc1 | -37.0% | -10.4% | -20.6% | 8.1%[57.1 µM] | -0.9% | -1.0%
COc1ccccc1N1CCN(CCn2c(=O)[nH]c3c([nH]c4ccccc43)c2=O)CC1 | . | 12.2% | . | . | -1.0% | .
Cc1ccc(Cc2c(C)nc3nc(SCC(=O)NCCC(C)C)nn3c2C)cc1 | 11.7% | . | . | -1.6% | 16.5% | -7.9%
